Only some compounds are listed: those with a hit (about 0.28% of all), similar ones and a draw of the others.
NPYLR7 ag = mosquito NPYLR7 agonism. 0.15% of 270,000 active. HEK293T NPYLR7/Galpha15, GCaMP6s calcium fluorescence. activation, % at 10 µM; in the data active = activation above about 40%;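 note: 0% = vehicle and 100% = reference agonist at the receptor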
mcGAS inh = mouse cGAS inhibition by luminescence; 0.15% of 160,000 active; AID 1259399; inhibition, % at 12.5 µM; recombinant cGAS, Kinase-Glo ATP depletion luminescence;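 note: 0% = negative control wells and 100% = reference inhibitor with no enzyme activity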
hcGAS inh = inhibitors of human cGAS | recombinant h-cGAS, ATP depletion, Kinase-Glo luminescence | inhibition, % at 12.5 µM | 0.081% of 290,000 active;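 note: 0% = vehicle reaction and 100% = reaction without DNA for no activity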
Target sequence (Q8N884 whole entry, looked up): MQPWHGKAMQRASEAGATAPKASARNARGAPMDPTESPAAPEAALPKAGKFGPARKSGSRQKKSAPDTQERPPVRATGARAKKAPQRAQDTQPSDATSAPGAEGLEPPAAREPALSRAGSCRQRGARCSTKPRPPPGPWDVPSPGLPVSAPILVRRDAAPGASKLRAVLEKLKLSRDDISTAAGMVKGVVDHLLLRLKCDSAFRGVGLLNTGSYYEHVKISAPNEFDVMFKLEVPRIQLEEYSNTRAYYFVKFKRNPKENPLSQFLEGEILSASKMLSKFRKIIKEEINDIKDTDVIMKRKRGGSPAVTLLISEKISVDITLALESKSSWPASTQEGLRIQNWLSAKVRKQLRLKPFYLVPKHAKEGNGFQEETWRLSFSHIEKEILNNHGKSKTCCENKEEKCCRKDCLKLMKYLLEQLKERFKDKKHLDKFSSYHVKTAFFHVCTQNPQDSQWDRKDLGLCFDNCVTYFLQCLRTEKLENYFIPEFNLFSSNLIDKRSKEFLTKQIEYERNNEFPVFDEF
* = called active by the depositor; . = not tested or not shown; ! = not confirmed by another sample. Cut-off read from the data, not from the text of the source, unless noted: active = inhibition above about 40%; inactive = the rest.

SMILES	NPYLR7 ag	mcGAS inh	hcGAS inh
CCOC(=O)c1sc(N)c(C(N)=O)c1C	1	.	-9
CN1C(=S)N(c2ccc3c(c2)CCC3)C(=O)/C1=C/c1ccc(N(C)C)cc1	4	-10	-13
CC(C)C(NC(=O)c1cccc(F)c1)c1ccc2c(c1)OCCCO2 (configuration not stated)	3	.	0
O=C1c2cccc3c([N+](=O)[O-])ccc(c23)C(=O)N1c1ccc([N+](=O)[O-])cc1	0	-7	-7
Cc1ccccc1-c1nc(SC2CCCC2)c2c(=O)n(C)c(=O)n(C)c2n1	-2	-6	-4
CS(=O)(=O)c1cccc(NC(=O)C2=Cc3cc(Cl)ccc3OC2)c1	-1	.	-4
O=C(c1[nH]c2ccccc2c1Br)N1CCCCCCC1	9	.	2
CCN1C(=CC=Cc2sc3ccccc3[n+]2CC)Sc2ccccc21	-12	.	-49
O=C(N=Nc1c(O)[nH]c2ccc(Br)cc12)c1ccccc1Cl	72*	-3	1
CC(C)N=C(N)N=C(N)Nc1ccc(Cl)cc1	6	.	-4
COC(=O)C1=C(C)NC(=O)NC1c1ccccc1[N+](=O)[O-] (configuration not stated)	-1	-2	-1
COc1ccc(/C=C2\Oc3c(ccc4c3CN(Cc3ccncc3)CO4)C2=O)cc1OC	83*	-9	-4
O=S(=O)(Nc1cc(Sc2ncn[nH]2)c(O)c2ccccc12)c1ccc(Br)cc1	-5	44*	-5
CCOc1ccc(-c2ccc(=O)n(CC(=O)NCc3ccc(F)cc3)n2)cc1	7	.	-2
N=C(N)c1ccc(OCCCCCOc2ccc(C(=N)N)cc2)cc1	66*!	.	4
CCc1ccc(/C=C2\Oc3c(ccc4c3CN(C3CCS(=O)(=O)C3)CO4)C2=O)cc1 (configuration not stated)	66*	-1	0
COc1cc(C=C2Oc3cc(O)ccc3C2=O)cc(OC)c1OC	83*	.	-8
CCc1nn(C(C)C(=O)NC(C)CCc2ccco2)c(=O)c2cc3occc3n12 (configuration not stated)	68*	-3	-4
CC(C)Cn1c(N)c(C(=O)CSc2nccn2C)c(=O)n(C)c1=O	-3	-6	-4
COc1ccc(C(=O)N(Cc2ccccc2)C2CCC(NC(=O)C3CCN(C(=O)c4ccccc4Cl)CC3)CC2)cc1 (configuration not stated)	45*	-7	-5
COc1cc(C=CC(=O)c2ccc(F)cc2)ccc1OC(F)F	-9	.	1
CCCCn1c(O)c(C=C2C=Nc3ccccc32)c(=O)[nH]c1=O	6	6	0
O=c1[nH]c(=S)[nH]c2c1C(c1cccc([N+](=O)[O-])c1)c1c([nH]c(=S)[nH]c1=O)O2	5	55*	30
CCN1CCc2c(sc(NC(=O)c3ccco3)c2-c2nc3ccccc3s2)C1	9	39	38
Cc1cc(C=C2Sc3ccccc3N2C)cc(C)[n+]1Cc1ccncc1	51*	-2	1
SMILES	NPYLR7 ag	mcGAS inh	hcGAS inh
O=C(Cc1cccc(F)c1F)N1CCC(CO)(Cc2cccc(C(F)(F)F)c2)CC1	.	.	3
CCN1CCc2c(sc(NC(=O)c3ccc(OC)cc3)c2-c2nc3ccccc3s2)C1	10	-3	0
Cc1c(C(=O)O)cnc2c([N+](=O)[O-])cnn12	-12	15	41*
CC(=O)N1CCC(C(=O)Nc2ccc3nc(Cc4ccccc4)nn3c2)CC1	25	-6	-5
Cc1noc(C)c1CN1C(=O)CC(Cc2ccc(F)cc2)C1=O (configuration not stated)	1	.	-7
N#CC(=CC=Cc1ccco1)C(N)=S	6	79*	61*
CC(NCc1cc(F)ccc1C(F)(F)F)C(=O)NC1CCCC1 (configuration not stated)	-1	.	-4
Cn1c(=O)c2c(nc(CN3CCN(c4ccc(F)cc4)CC3)n2CCCO)n(C)c1=O	7	.	-5
O=C(Cc1cccc(O)c1)N1CCC(COc2ccccn2)CC1	.	.	4
O=S(=O)(c1ccccc1)c1cnc2ccccc2c1Nc1ccccc1	3	-4	-5
O=C1c2cccc3c(C#Cc4ccccc4)ccc(c23)C(=O)N1c1ccccc1	5	.	-8
CCOC(=O)c1cnc2nc(C)nn2c1-c1ccccc1	-5	-7	-4
COc1ccc(-c2nc3ccc(C)cn3c2NC(=O)Cc2ccccc2)cc1	-2	-5	-3
